Bioassay records as filed in PubChem BioAssay.
HepG2 tox – counter-screen for TGF-b inhibitors: cytotoxicity in HepG2 cells | HepG2 CAGA-GFP viability, ATP luminescence, 18 h | Potency, µM (highest dose often 46.1 µM), actives largely listed as cytotoxic | 410,000 tested, 0.76% active
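CellTiter-Glo luminescence gave cytotoxicity after 18 hours at 37 degrees C. The cells were HepG2 CAGA-GFP in 1% FBS DMEM, stimulated with 500 pg/mL TGF-beta after compound addition. %Activity was normalised to no-cell wells (complete cell-killing) and DMSO (no toxicity), and curves were fitted and classified.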
DT40 TDP1 no CPT – qHTS for Inhibitors of human tyrosyl-DNA phosphodiesterase 1 (TDP1): qHTS in cells in absence of CPT; DT40 Tdp1-/- hTDP1 cells, no CPT, ATP luminescence, 48 h; 420,000 tested, 15% active; Potency, µM (doses to about 46.2 µM), most hits filed as inhibitors; note: nearly all actives have a fitted effect of over 55% in size
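Cells were dispensed at 400 per well, compounds added by pin tool, plates incubated ≥48 hr at 37 °C, then CellTiter-Glo added for 30 min at room temperature before luminescence reading. Line: DT40 Tdp1-/- complemented with hTDP1; camptothecin omitted.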
DT40 TDP1 CPT – DT40-hTDP1 cell growth loss with CPT. 420,000 tested, 12% active. Potency, µM (titrated, usually from 46.2 µM), actives largely listed as inhibitors. AID 686979. chicken DT40 Tdp1-/-;hTDP1 cells + 20 nM CPT, ATP luminescence, 48 h; note: nearly all actives have a fitted effect of over 55% in size
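Chicken DT40 Tdp1-/- cells complemented with human TDP1, 400 cells/well, exposed to compounds plus 20 nM camptothecin for at least 48 h at 37 C; viability read as ATP content by CellTiter-Glo luminescence.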
TDP1 block – blocks human tyrosyl-DNA phosphodiesterase 1 | recombinant TDP1, AlphaScreen DNA substrate cleavage | 350,000 tested, 0.28% active | Potency, µM (doses to about 130 µM), usual class: inhibitors; note: nearly all actives have a fitted effect of over 40% in size
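Signal: AlphaScreen proximity between streptavidin donor and anti-FITC acceptor beads on intact substrate. Reaction: Tdp1 1 nM, substrate 15 nM final, 5 min RT after 15 min compound preincubation.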
IL1B secr inh – blocks inflammasome-driven IL-1 beta release | THP-1 LPS/ATP IL-1B secretion, AlphaLISA, 16 h; hits give low values | activity change, % at 57.5 µM | 360,000 tested, 4.7% active | AID 743279; in the data active = activity change below about -50%; inconclusive = mostly about -30% to -49%
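THP-1 cells pretreated 1 hr with compounds (up to 57.5 uM final), then stimulated with LPS (250 ng/mL final) plus ATP (1.25 mM final); secreted IL-1B measured by AlphaLISA after 16 hr, decreased signal indicating inhibition.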
TGFb inhibitor – inhibitors of TGF-b signaling. AID 588855. Potency, µM (series often up to 46.1 µM), most hits filed as inhibitors. HepG2 CAGA-GFP TGF-b/SMAD3 reporter, GFP fluorescence, 18 h; TGF-beta stimulated, 500 pg/mL final. 410,000 tested, 1.2% active; note: nearly all actives have a fitted effect of over 65% in size
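Inhibition of TGF-beta-driven CAGA-GFP reporter expression in HEPG2 cells is measured by cellular GFP fluorescence after 18 h stimulation with 500 pg/mL recombinant TGF-beta in 1% FBS medium at 37 degrees C.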
Numbers stand for hits; . = inactive; ? = inconclusive; / = no result shown; [ ] = another dose, or the depositor's remark. Most compounds without a hit are left out; they make up all but 19% or so of the library. Unless noted, calls come from the whole dose curve; as a rule, active = well fitted curve in the direction sought with a large enough effect; inconclusive = small, poorly fitted or top-dose-only effect, or another doubt; inactive = no such curve, though single readings can be large; an effect the other way counts as inactive or inconclusive.

SMILES	HepG2 tox	DT40 TDP1 no CPT	DT40 TDP1 CPT	TDP1 block	IL1B secr inh	TGFb inhibitor
Cc1ccc(C2CC2c2n[nH]c(=S)n2-c2ccc(Cl)cc2)cc1 (stereo not drawn)	.	?	?	.	.	?
O=C(Cn1nc(-c2ccccc2)nc(Cc2ccccc2)c1=O)Nc1ccccc1	.	.	.	.	/	.
Cc1cccc(C)c1NC(=O)Nc1nc(CN(C)C)cs1	.	.	.	/	.	.
c1ccc(-c2cnc(-c3ccccn3)nn2)cc1	.	?	?	/	.	?
Cc1c(Cl)cccc1NC(=O)CCS(=O)(=O)c1ccc2c(c1)CC(=O)N2C	.	.	.	.	/	?
Cc1ccc(CNC(=O)c2cnc3c(-c4ccc(F)cc4)c(C)nn3c2C)o1	.	.	.	.	/	.
COC(=O)c1cc(C)cc(=O)o1	.	.	.	.	.	.
O=C(N/N=C/c1ccc(Cl)cc1)C(=O)N1CCCCCC1	.	.	.	.	.	.
C[C@H]1CN([C@@H](C)CO)S(=O)(=O)c2ccc(Br)cc2O[C@H]1CN(C)C(=O)c1cccc(F)c1	.	.	.	/	.	?
CCOc1cc(N(CC)CC)ccc1/C=C(/C#N)c1nc2ccccc2[nH]1	.	10µM	16µM	.	?	.
O=C(OCc1nnn(Cc2ccccc2)c1-c1c(COC(=O)c2ccccc2)nnn1Cc1ccccc1)c1ccccc1	.	.	.	.	.	.
CCN(C(=O)CN1C(=O)COc2ccc(S(=O)(=O)N3CCOCC3)cc21)c1cccc(C)c1	.	18µM	?	.	/	.
COc1ccc2[nH]c(N=Nc3ccccc3C)c(O)c2c1	.	?	?	.	.	.
COc1ccc(OC)c(N(CC(=O)NCCSCc2ccco2)S(=O)(=O)c2ccc(OC)c(OC)c2)c1	.	16µM	13µM	.	.	.
CCOC(=O)c1ccccc1NC(=O)c1nc2nccc(C)n2n1	.	18µM	?	.	.	.
C#CCOc1ccccc1/C=N/NC(=O)c1ccccc1OCc1ccccc1	.	20.6µM	?	.	.	.
N#CC1=C(N)Oc2n[nH]c(-c3cccs3)c2C1c1cccs1 (stereo not drawn)	.	.	?	.	-90.6	?
CC(C)CNC(=O)C1=CC(c2ccc3c(c2)OCO3)=NS(=O)(=O)N1C	.	.	.	.	/	?
Cc1ccc(CNC(=O)C2CCN(C(=O)c3cnn(-c4ccccc4)c3-n3cccc3)CC2)cc1	.	9.2µM	11.6µM	.	/	/
Nc1c(C(=O)c2ccc(Cl)cc2)sc2c1c(=O)[nH]c(=O)n2-c1ccccc1	.	.	.	.	.	.
Cc1ccc(-c2csc(Cc3nc(-c4ccc5c(c4)CCC(=O)N5)cs3)n2)cc1	.	?	?	.	.	.
CCOc1ccc2nc(SCC(=O)N3CCN(C(=O)c4ccco4)CC3)sc2c1	.	11.6µM	?	.	.	.
COc1ccc(N=CC2=C(O)CC(c3ccccc3)CC2=O)c(OC)c1 (stereo not drawn)	.	15µM	18µM	.	.	.
O=C(NCCc1ccccc1)c1ccc2c(c1)N(Cc1ccccc1Cl)C(=O)c1ccccc1S2	.	?	?	.	/	?
CCOC(=O)C1CCN(c2ncnc3c2[nH]c2cccc(OC)c23)CC1	.	26µM	?	.	?	.
C=CCN1C=CC(=O)[C@@H](OC(=O)Nc2ccc(Br)cc2)[C@H]1c1ccccc1Br	.	?	23µM	/	.	?
CCCCNC(=O)c1nc(-c2cc3ccccc3[nH]2)oc1-c1ccccc1	/	16.4µM	?	/	.	/
COc1ccc(COC(=O)N/N=C2/C[C@@H](O)[C@@H](O)[C@@H]3[C@@H]4C(=O)N(C[C@@H]5CCCO5)C(=O)[C@H]4CC[C@@H]23)cc1	/	/	/	.[21 µM]	/	/
O=C(NNc1c(Cl)cccc1Cl)c1sc2ccccc2c1Cl	/	.	.	/	/	/
